Active and inactive are the calls of the source.

For assay [1], the system named is Human papillomavirus type 1a protein E7 (residues 44-93). The assay is described as follows: small molecules binding HPV E7 44-93 – biochemical, small-molecule microarray, residues 44-93, 635 nm fluorescence, primary screen (AID 1108).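 Note: E7 fragment applied at 1 µg/mL in TBST for 1 h at 4 C; score combines spot fluorescence with its signal to noise ratio.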 To be noted: fluorescence 635 nm, higher = more signal.
Assay [2] can be described thus: hepatitis C replication reporter changes, two-sided – Huh7 cells, luciferase reporter, HCV replication inhibitor project, primary screen (AID 1109).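 Note: huh7 hepatoma cells harbouring a luciferase neomycin HCV replicon reporter; luciferase luminescence as measure of HCV replicon replication; test concentration not given here.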 To be noted: Huh7 HCV replicon luciferase reporter, 48 h; higher = more signal. (In general: Reporter assays use an easily measured gene product as a stand-in for the process of interest.)
For assay [3], the target named is Left-right determination factor 2 (Homo sapiens) (UniProt O00292). Put plainly: small molecules binding LEFTY2 protein – biochemical, small-molecule microarray, 635 nm fluorescence scan, primary screen (AID 1110). The conditions noted are these: higher = more signal.
Chain of Left-right determination factor 2 (Homo sapiens) (O00292 whole entry, looked up): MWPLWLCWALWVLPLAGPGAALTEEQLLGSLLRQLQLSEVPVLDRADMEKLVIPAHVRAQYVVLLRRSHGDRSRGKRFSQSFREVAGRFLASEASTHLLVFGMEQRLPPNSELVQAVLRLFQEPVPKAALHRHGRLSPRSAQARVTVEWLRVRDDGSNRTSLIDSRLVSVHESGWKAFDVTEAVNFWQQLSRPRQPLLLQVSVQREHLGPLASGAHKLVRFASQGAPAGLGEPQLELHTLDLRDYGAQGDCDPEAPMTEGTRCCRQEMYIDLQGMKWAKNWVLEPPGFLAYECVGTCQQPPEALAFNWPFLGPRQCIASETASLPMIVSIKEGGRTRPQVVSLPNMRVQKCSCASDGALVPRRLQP
For assay [4], the target named is Calmodulin-1 (Homo sapiens) (UniProt P0DP23). Put plainly: small molecules binding calmodulin-1 with EGTA – biochemical, small-molecule microarray, Cy5-labelled CALM1, profiling panel (AID 1111).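 Note: labelled calmodulin applied in Tris saline Tween buffer holding calcium plus EGTA and DTT.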 The conditions noted are these: Cy5-CALM1 binding fluorescence, higher = more signal.
For assay [5] the target is unchanged. The assay is described as follows: small molecules binding Ca-loaded calmodulin-1 – biochemical, small-molecule microarray, Cy5-labelled CALM1, plus calcium, artefact control for SMM control-protein annotation, profiling panel (AID 1112).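 Note: score merges spot fluorescence with signal to noise from triplicate slides.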 The conditions noted are these: Cy5-CALM1 binding fluorescence, higher = more signal.
Assay [6] in a line: probe aWnt5a binding to arrayed compounds – biochemical, biotinylated probe, 635/667 nm fluorescence, primary screen (AID 1113).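 Note: score merges 667 nm fluorescence intensity with signal-to-noise per printed feature.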 To be noted: small-molecule microarray, higher = more signal.
A short description of assay [7]: probe aShh binding to arrayed compounds – biochemical, biotinylated probe, 635/667 nm fluorescence, primary screen (AID 1114).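 Note: probe is biotin-labelled aShh protein from a stem cell growth factor screen; measures binding of labelled protein to compounds printed on the slide; score merges feature fluorescence at 667 nm with signal-to-noise.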 To be noted: small-molecule microarray, higher = more signal.
Assay [8] in a line: probe aNog binding to arrayed compounds – biochemical, biotinylated probe, 635/667 nm fluorescence, primary screen (AID 1115).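 Note: probe is biotinylated aNog protein used at 0.15 µg/mL for 1 h at 4 C; z-score combines 667 nm fluorescence of each spot with its signal to noise.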 To be noted: small-molecule microarray, higher = more signal.
Assay [9] addresses Torsin-1A-interacting protein 1 (Homo sapiens) (UniProt Q5JTV8). Put plainly: compound microarray binding of lysate hLAP1 – cell lysate, small-molecule microarray, COS7 lysate, 635/667 nm fluorescence, primary screen (AID 1116). To be noted: 635 nm fluorescence, higher = more signal.
In assay [10] the target is Alpha-bungarotoxin (Bungarus multicinctus) (UniProt P60615). The assay is described as follows: compounds binding labelled alpha-BTX control protein – biochemical, small-molecule microarray, Alexa647 label, 635/667 nm fluorescence, artefact control for SMM control protein annotation, profiling panel (AID 1117). The conditions noted are these: alpha-BTX-A647 binding fluorescence, higher = more signal.
Chain of Alpha-bungarotoxin (Bungarus multicinctus) (P60615 whole entry, looked up): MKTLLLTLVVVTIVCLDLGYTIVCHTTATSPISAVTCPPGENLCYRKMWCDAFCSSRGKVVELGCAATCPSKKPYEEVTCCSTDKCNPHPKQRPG

A further assay has as its target Albumin (Bos taurus) (UniProt P02769). Put plainly: compounds binding labelled BSA control protein – biochemical, small-molecule microarray, Alexa647 label, 635/667 nm fluorescence, artefact control for SMM control protein annotation, profiling panel (AID 1118).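 Note: score merges 667 nm emission intensity and signal-to-noise per printed compound spot.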 The conditions noted are these: BSA-A647 binding, fluorescence 635 nm, higher = more signal.
The nature of assay [11]: probe aXIP binding to arrayed compounds – biochemical, NeuroSMM set, 635/667 nm fluorescence, primary screen (AID 1119).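 Note: probe is the protein aXip251-270 applied at 1 µg/mL to compound-printed slides; binding of probe to printed compounds measured as 667 nm fluorescence plus signal to noise.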 The conditions noted are these: small-molecule microarray, higher = more signal, called active from +8 up or from −8 down.
The nature of assay [12]: probe aNOTCH3 binding on compound microarray – biochemical, small-molecule microarray, 635/667 nm fluorescence, primary screen (AID 1120).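 Note: probe is a biotin-tagged antibody raised against NOTCH3 rather than NOTCH3 protein; score merges spot fluorescence near 667 nm with spot signal to noise.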 The conditions noted are these: higher = more signal.
A short description of assay [13]: probe aNOTCH2 binding on compound microarray – biochemical, small-molecule microarray, 635/667 nm fluorescence, primary screen (AID 1121).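 Note: score merges feature fluorescence read at 667 nm with its signal to noise.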 The conditions noted are these: higher = more signal.
In assay [14] the target is Carbonic anhydrase 2 (Homo sapiens) (UniProt P00918). The assay is described as follows: compounds binding carbonic anhydrase 2 – biochemical, small-molecule microarray, Alexa647-labelled CAII, profiling panel (AID 1122). To be noted: CAII-A647 binding fluorescence, higher = more signal.
A short description of assay [15]: COS7 lysate on small-molecule microarray, probe aHis, 635 nm (AID 1123).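 Note: z-score combines 667nm fluorescence intensity with signal-to-noise per printed compound spot.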 To be noted: COS7 cell lysate, fluorescence, higher = more signal.
Assay [16] can be described thus: probe aLAP1 signal on lysate-treated microarray – cell lysate, small-molecule microarray, COS7 lysate, primary screen (AID 1124).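 Note: lysate comes from COS7 cells expressing LAP1 and is applied at 0.3 µg/mL; score merges spot fluorescence near 667 nm with signal-to-noise over triplicate slides.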 To be noted: probe aLAP1, fluorescence, higher = more signal.
A further assay deals with Sam68 (KHDRBS1). Put plainly: compounds binding KHDRBS1 protein – biochemical, small-molecule microarray, 635 nm fluorescence, primary screen (AID 1125).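 Note: score merges 667 nm channel intensity with signal to noise over triplicate slides.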 The conditions noted are these: higher = more signal.
Assay [17] relates to Chordin-like protein 2 (CHRDL2). Put plainly: compounds binding chordin-like 2 – biochemical, small-molecule microarray, 635 nm fluorescence, primary screen (AID 1126).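 Note: printed compound slides probed with Chrdl2 protein at 4 µg/mL for 1 h at 4 C; score merges 667 nm emission intensity with signal to noise over three replicate slides.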 The conditions noted are these: fluorescence 635 nm, higher = more signal.
Assay [18] deals with Concanavalin-A (Canavalia ensiformis) (UniProt P02866). The assay is described as follows: compounds binding concanavalin A lectin – biochemical, small-molecule microarray, Alexa647 label, 635 nm, artefact control for SMM control protein annotation, primary screen (AID 1127).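 Note: z combines 667 nm emission intensity with signal-to-noise across three replicate slides.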 The conditions noted are these: ConA-A647 binding fluorescence, higher = more signal.
Chain of Concanavalin-A (Canavalia ensiformis) (P02866 whole entry, looked up): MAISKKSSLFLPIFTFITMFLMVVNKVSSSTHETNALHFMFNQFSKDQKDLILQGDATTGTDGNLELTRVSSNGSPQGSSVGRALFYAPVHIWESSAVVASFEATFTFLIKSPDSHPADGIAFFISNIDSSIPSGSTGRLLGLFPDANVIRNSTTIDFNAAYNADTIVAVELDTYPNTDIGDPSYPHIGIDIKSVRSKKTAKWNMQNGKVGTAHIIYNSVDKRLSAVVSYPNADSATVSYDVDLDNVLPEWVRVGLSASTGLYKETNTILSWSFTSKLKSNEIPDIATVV

Chain of Torsin-1A-interacting protein 1 (Homo sapiens) (Q5JTV8 whole entry, looked up): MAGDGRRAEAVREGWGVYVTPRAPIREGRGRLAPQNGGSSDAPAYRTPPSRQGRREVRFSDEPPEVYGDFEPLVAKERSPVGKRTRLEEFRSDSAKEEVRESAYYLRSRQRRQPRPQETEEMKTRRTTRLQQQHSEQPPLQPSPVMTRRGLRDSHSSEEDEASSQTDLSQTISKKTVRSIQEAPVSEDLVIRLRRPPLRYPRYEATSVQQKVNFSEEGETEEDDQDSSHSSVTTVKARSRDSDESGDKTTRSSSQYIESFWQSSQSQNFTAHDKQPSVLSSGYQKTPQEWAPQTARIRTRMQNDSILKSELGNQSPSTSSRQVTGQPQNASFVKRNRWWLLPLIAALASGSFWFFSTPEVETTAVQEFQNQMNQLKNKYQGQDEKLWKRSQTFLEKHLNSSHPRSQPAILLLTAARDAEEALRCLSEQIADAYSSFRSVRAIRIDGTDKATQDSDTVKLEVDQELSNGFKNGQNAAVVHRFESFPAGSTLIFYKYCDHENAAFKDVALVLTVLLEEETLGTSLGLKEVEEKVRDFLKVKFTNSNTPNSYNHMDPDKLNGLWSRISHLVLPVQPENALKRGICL
Chain of Albumin (Bos taurus) (P02769 whole entry, looked up): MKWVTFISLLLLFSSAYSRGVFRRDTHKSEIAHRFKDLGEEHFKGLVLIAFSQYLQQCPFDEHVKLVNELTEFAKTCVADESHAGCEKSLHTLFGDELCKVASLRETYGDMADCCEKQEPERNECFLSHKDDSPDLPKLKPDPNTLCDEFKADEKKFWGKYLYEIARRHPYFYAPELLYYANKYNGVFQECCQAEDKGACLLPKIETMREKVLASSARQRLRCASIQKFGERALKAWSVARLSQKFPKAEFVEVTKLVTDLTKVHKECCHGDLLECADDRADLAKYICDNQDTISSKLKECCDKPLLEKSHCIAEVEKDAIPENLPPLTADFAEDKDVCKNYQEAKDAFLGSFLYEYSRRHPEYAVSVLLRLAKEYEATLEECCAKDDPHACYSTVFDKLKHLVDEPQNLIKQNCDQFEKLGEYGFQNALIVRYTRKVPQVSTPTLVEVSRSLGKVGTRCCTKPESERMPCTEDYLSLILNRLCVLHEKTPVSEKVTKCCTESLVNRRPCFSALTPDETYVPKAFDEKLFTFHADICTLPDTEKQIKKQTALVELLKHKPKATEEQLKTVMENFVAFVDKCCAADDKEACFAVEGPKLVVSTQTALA

`CN(C)CCCC[C@@H]1NC(=O)[C@H]2C[C@@H](C(=O)NCc3ccc(F)cc3)[C@@H](c3ccc(O)cc3)N2C1=O`: the composite z-score in assay [1] is -0.247; in [3], 1.15; in assay [4], -1.08; in assay [5], 0.354; in [6], -0.0748; in assay [7] it was 0.365. Further, the composite z-score in [8] was -0.273; in [9] it was 1.03; in assay [10], 2.5; with Albumin (Bos taurus) it was -0.734; in assay [12], -0.136; in [13], -0.0423. Moreover, the composite z-score came out at 0.757 in assay [14]; 2.25 in [15]; 0.0507 in [16]; 1.16 in the assay with Sam68 (KHDRBS1); 1.13 in assay [17]; 1.15 in assay [18]. This molecule also returned a z-score in assay [2] of 0.206. Further, the composite Z-score in assay [11] was 1.79 (inactive).
On to `C=CCNC(=O)[C@H]1[C@@H]2C(=O)O[C@@H](c3ccccc3)[C@@H](c3ccccc3)N2[C@@H](c2ccc(O)cc2)[C@]12C(=O)Nc1ccc(C#CC3=CCCCC3)cc12`, for which the composite z-score in assay [1] is 1.32; in assay [3], 0.71; in assay [4], 0.887; in assay [5] it was 0.571; in [6], 0.163; in [7] it was 0.951. In addition, the composite z-score in assay [8] is 0.587; in assay [9], 1.11; in assay [10], 0.491; with Albumin (Bos taurus) it was 0.135; in assay [12], -0.119; in assay [13], 0.23. In addition, the composite z-score in assay [14] was 0.416; in assay [15], 1.52; in [16], 0.573; in the assay with Sam68 (KHDRBS1), 1.11; in assay [17], 0.62; in [18] it was 1.12. This molecule also registered a z-score in assay [2] of -1.83. In addition, the composite Z-score in assay [11] is -0.121 (inactive).
As for `CC(C)C[C@H]1NC(=O)[C@@]23C(=O)N[C@@H](Cc4ccccc4)C2[C@H](C)[C@@]2(C)O[C@H]2C3/C=C/C/C=C\CNC(=O)[C@@H]2CCCN2C1=O` (stereo not given in full), the composite z-score in assay [1] is 0.612; in assay [3], 0.459; in assay [4], -0.0621; in assay [5], -0.576; in assay [6], -0.0704; in assay [7], 0.111. Further, the composite z-score in assay [8] was 0.283; in assay [9], 0.268; in assay [10], 0.288; with Albumin (Bos taurus) it was 0.773; in assay [12] it was 0.0694; in assay [13], -0.176. The composite z-score in assay [14] was 0.725; in assay [15], 1.23; in [16] it was 0.145; in the assay with Sam68 (KHDRBS1), 0.975; in [17], 0.293; in [18] it was 0.276. Also, the z-score in assay [2] is -0.0034. For the same molecule, the composite Z-score in assay [11] was 0.119 (inactive).
As to `CCCC=C(CCC)[C@@H](NS(=O)(=O)c1ccc(Cl)cc1)c1ccccc1`, the composite z-score in assay [1] is -0.201; in assay [3], -1.34; in assay [4] it was 0.451; in assay [5], 0.781; in assay [6], 0.954; in [7], 0.508. The composite z-score in assay [8] was 1.07; in assay [9] it was -1.24; in [10] it was 0.64; in the assay with Albumin (Bos taurus), 0.046; in assay [12], -0.056; in assay [13], 0.194. Further, the composite z-score in [14] is 0.281; in [15], 0.829; in assay [16], 1.28; in the assay with Sam68 (KHDRBS1), 0.127; in assay [17], -0.845; in assay [18], 0.205. Besides, the z-score in assay [2] is -0.777. For the same molecule, in assay [11], the composite Z-score was -0.0223 (inactive).
On to `COc1ccc([Si](C)(C)[C@H]2[C@H](CC(=O)N3Cc4ccccc4C[C@H]3CO)O[C@@]3(C(=O)N(Cc4cccc(N5C(=O)c6cccc7cccc5c67)c4)c4ccccc43)[C@@H]2C)cc1`, for which the composite z-score in assay [1] is 1.19; in assay [3], 0.633; in assay [4], -0.144; in [5], -0.836; in assay [6], -0.0316; in assay [7], -0.0778. Besides, the composite z-score in [8] was 1.11; in [9], 0.302; in assay [10], 2.33; with Albumin (Bos taurus) it was -0.0311; in assay [12], -0.332; in assay [13], -0.114. The composite z-score in assay [14] stood at 0.295; in assay [15] it was 1.32; in assay [16] it was 0.271; in the assay with Sam68 (KHDRBS1), 1.15; in [17], 1.33; in assay [18], 0.872. This molecule showed a z-score in [2] of -4.08. For the same molecule, the composite Z-score in assay [11] was 0.285 (inactive).
Regarding `CC(C)C[C@H]1NC(=O)[C@H](Cc2ccccc2)NC(=O)[C@@]23C(=O)N[C@@H](Cc4ccccc4)C2[C@H](C)[C@@]2(C)O[C@H]2C3/C=C/C/C=C\CNC1=O` (stereo not given in full), the composite z-score in [1] was -0.361; in [3], 0.431; in [4], -0.128; in assay [5] it was 0.263; in assay [6], -0.096; in [7], -0.214. The composite z-score in [8] is 0.3; in assay [9], 0.765; in assay [10] it was 0.93; in the assay with Albumin (Bos taurus) it was -0.235; in [12] it was -0.0077; in [13], -0.153. For the same molecule, the composite z-score in assay [14] amounted to 0.535; in assay [15], 1.14; in assay [16], 0.495; in the assay on Sam68 (KHDRBS1), 1.3; in assay [17] it was 0.937; in assay [18], 0.738. For the same molecule, the z-score in assay [2] was -2.09. Besides, the composite Z-score in assay [11] was 0.63 (inactive).

The values above are taken from PubChem BioAssay.
